Experimental data reported in PubChem BioAssay AID493027 (The Scripps Research Institute Molecular Screening Center, 2011).
The whole screen tested about 2,000 compounds, of which about 45 (2%) were called active.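 The calls were made as follows: active = inhibition above the screen-wide mean inhibition plus 3 SD (cut at about 44% in these data); inactive = the rest.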 The sample as a whole holds a higher share of actives than the screen did.

Target: Perilipin-1 (Homo sapiens) + 1-acylglycerol-3-phosphate O-acyltransferase ABHD5 (Homo sapiens) (UniProt O60240+Q8WTS1)
Sequence (O60240 whole entry, looked up): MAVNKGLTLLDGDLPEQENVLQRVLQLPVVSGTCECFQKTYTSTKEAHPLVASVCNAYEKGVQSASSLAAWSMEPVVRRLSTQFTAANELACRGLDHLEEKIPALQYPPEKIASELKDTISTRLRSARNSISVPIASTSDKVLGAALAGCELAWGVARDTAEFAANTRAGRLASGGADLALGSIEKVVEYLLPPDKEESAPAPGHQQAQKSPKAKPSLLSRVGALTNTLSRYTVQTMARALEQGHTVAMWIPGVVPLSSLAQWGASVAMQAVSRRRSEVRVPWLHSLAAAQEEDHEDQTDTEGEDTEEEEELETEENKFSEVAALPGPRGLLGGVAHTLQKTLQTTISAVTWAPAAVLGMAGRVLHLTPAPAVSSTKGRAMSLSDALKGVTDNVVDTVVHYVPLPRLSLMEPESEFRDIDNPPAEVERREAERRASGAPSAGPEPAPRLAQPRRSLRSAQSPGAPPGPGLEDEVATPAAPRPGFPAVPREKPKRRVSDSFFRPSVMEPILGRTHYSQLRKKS
Sequence (Q8WTS1 whole entry, looked up): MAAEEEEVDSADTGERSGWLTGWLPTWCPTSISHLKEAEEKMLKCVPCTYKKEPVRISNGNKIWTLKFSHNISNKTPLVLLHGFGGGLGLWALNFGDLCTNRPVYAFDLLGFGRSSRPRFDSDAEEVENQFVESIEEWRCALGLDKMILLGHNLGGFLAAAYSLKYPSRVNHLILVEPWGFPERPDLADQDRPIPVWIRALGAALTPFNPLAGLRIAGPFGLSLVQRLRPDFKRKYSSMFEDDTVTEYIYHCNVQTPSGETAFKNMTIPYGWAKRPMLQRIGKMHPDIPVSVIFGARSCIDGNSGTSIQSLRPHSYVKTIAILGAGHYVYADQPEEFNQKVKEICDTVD
Assay: blockers of ABHD5 binding to perilipin-1 – cell lysate, split luciferase complementation, luminescence, NIH validation set, pilot screen (AID 493027);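 also: 0% = DMSO wells with the 100% control not disclosed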
Details: split G. princeps luciferase complementation, 4 h; at 7.9 µM, active compounds read high

Row | Structure (SMILES) | inhibition
1 | COC(=O)C1=C(C)NC(C)=C([N+](=O)[O-])C1c1ccccc1C(F)(F)F (configuration not stated) | 1.42% (inactive)
2 | COc1ccc(C2C3C(C)=NN=C3CC(C)(O)C2C(C)=O)cc1 (configuration not stated) | -2.63% (inactive)
3 | COc1ccc2c(c1)C=CC1(O2)N(CCO)c2ccccc2C1(C)C (configuration not stated) | 45.5% (active)
4 | O=C(CCCCCCCC(=O)c1ccccc1)c1ccccc1 | -5.61% (inactive)
5 | C[C@H](NC(=O)Nc1ccccc1F)C(=O)O | -0.07% (inactive)
6 | Cc1ccc(NCCC(=O)c2ccccc2)cc1Cl | -2.97% (inactive)
7 | CCc1ccc(/C=C2\SC(=S)N(CCC(=O)N3CCN(C)CC3)C2=O)cc1 | -12.7% (inactive)
8 | COc1ccc(NC(=O)C2CCCN2C(=O)OC(C)(C)C)cc1 (configuration not stated) | -11.3% (inactive)
9 | Cc1ccc2[nH]c3c(c2c1)CCNC3=O | -4.86% (inactive)
10 | O=C(O)/C=C/c1ccc(O)c(O)c1 | -2.22% (inactive)
11 | COc1ccc(NC(=O)C2C(=O)N(CCO)C3(C)CC2c2ccccc2O3)cc1 (configuration not stated) | -10.9% (inactive)
12 | CC(=O)N[C@@H](CS)C(=O)O | -18.8% (inactive)
13 | COc1ccc2cc(C(=O)OC(C)C)sc(=O)c2c1OC | 3.53% (inactive)
14 | COC(=O)[C@@H](N)CS | 65.9% (active)
15 | CC1(C)CC(C(CC(=O)N2CCCC2)Cc2ccccc2)CCO1 (configuration not stated) | -12.5% (inactive)
16 | OCCC1CN(Cc2nc(-c3ccccc3)cs2)CCN1Cc1ccc(F)cc1 (configuration not stated) | -1.6% (inactive)
17 | S=C(NCc1ccccc1)NCc1cccc(CNC(=S)NCc2ccccc2)c1 | 4.65% (inactive)
18 | CC(C)[N+]1(C)[C@@H]2CC[C@H]1CC(OC(=O)C(CO)c1ccccc1)C2 (some centres not stated) | -5.55% (inactive)
19 | O=c1c2ccccc2nnn1Cc1cccc2ccccc12 | 7.22% (inactive)
20 | O=C(c1ccco1)N(CCC(c1ccccc1)c1ccco1)Cc1ccco1 (configuration not stated) | 56.6% (active)
21 | COc1ccccc1C(=O)Oc1ccc2c(c1)O/C(=C\c1ccncc1)C2=O | 45.6% (active)
22 | CC(C)CCC1(CCNC(C)c2cccs2)CCOC(C)(C)C1 (configuration not stated) | -4.9% (inactive)
23 | COc1cc2c(cc1OC)-c1cc(OCc3ccccc3Cl)nc(=O)n1CC2 | 15.9% (inactive)
24 | C=CCc1ccc(OCC(O)COc2ccc(CC=C)cc2OC)c(OC)c1 | -1.62% (inactive)
25 | CCN(CC)C(=O)c1ccc(O)c(OC)c1 | -1.24% (inactive)
26 | Cn1cc(CN2CCCC(CO)(Cc3cccc(Cl)c3)C2)cn1 (configuration not stated) | -10.7% (inactive)

Row | Structure (SMILES) | inhibition
27 | COc1ccc2[nH]c3c(=O)n(/N=C/[C@H]4C(C)C=C(C)CC4C)c(=O)[nH]c3c2c1 (some centres not stated) | 23.9% (inactive)
28 | COc1cc2c(cc1OC)-c1nnc(C)n1C(C)(C)C2 | -2.21% (inactive)
29 | CCOc1cccc(N2C(=O)CC(N(CCc3ccc(OC)c(OC)c3)C(=O)CC)C2=O)c1 (configuration not stated) | -6.24% (inactive)
30 | Cc1ccc2c(c1)C(O)(CC(=O)/C=C/C=C/c1ccccc1)C(=O)N2 (configuration not stated) | 16.4% (inactive)
31 | COc1ccc2c(c1)CC[C@@H]1[C@@H]2CC[C@]2(C)C(=O)CC[C@@H]12 | -10.8% (inactive)
32 | COc1ccccc1C(CCN(Cc1ccccc1)C(C)=O)c1ccco1 (configuration not stated) | 9.44% (inactive)
33 | O=C(/C=C/c1ccccc1)NC(=O)c1ccccc1O | 4.79% (inactive)
34 | COc1cc2c(cc1OC)/C(=C/c1ccc(Cl)cc1)C(=O)OC2 | 27.4% (inactive)
35 | O=C(Nc1cccc(Cl)c1)N1CCN2C(=O)c3ccccc3C12c1ccccc1 (configuration not stated) | 6.94% (inactive)
36 | CCCCNC(=O)NS(=O)(=O)c1ccc(C)cc1 | -10.7% (inactive)
37 | COc1cc(NC(=S)NN2CCN(C)CC2)cc(OC)c1OC | -10% (inactive)
38 | CC[n+]1c(C)sc2cc(C)ccc21 | 0.88% (inactive)
39 | CC1(c2ccccc2)CC(C)(C)N2C(=O)C(=O)c3cccc1c32 (configuration not stated) | 65.7% (active)
40 | CCOC(=O)N1CCN(Cc2nc(Cc3cccc(F)c3)no2)CC1 | -1.53% (inactive)
41 | O=C(O)CCn1cnc2ccccc2c1=O | 3.53% (inactive)
42 | COc1ccccc1/C=C/C(=O)c1c2c(c(C)[nH]c1=O)CCCC2 | 28.8% (inactive)
43 | Cc1nc(N)nc2c1CCCC2 | -5.16% (inactive)
44 | COc1ccc(C(=O)N2c3cc4c(cc3C(C)=CC2(C)C)OCO4)cc1 | -4.62% (inactive)
45 | O=C(O)CCSc1nc2ccccc2s1 | 0.7% (inactive)
46 | Cc1ccc(NC(=O)CSc2nc(O)c(Cc3ccccc3)c(=O)n2-c2ccccc2)cc1 | 5.86% (inactive)
47 | Oc1ccccc1OCCOc1ccccc1OCCOc1ccccc1O | 8.26% (inactive)
48 | O=P(O)(O)CP(=O)(O)O | -4.16% (inactive)
49 | CC(CN1c2ccccc2Sc2ccccc21)N(C)C (configuration not stated) | -9.88% (inactive)
50 | O=C1ON=C(c2ccc(Cl)cc2)/C1=C/c1ccc(O)cc1 | 82.8% (active)
51 | COC(=O)c1ccc(=O)n(Cc2ccco2)c1 | 12.2% (inactive)
52 | O=C1CCCCCN1Cc1ccccc1 | -0.49% (inactive)

Row | Structure (SMILES) | inhibition
53 | O=C1C(Cc2c[nH]c3ccccc23)NC(=S)N1Cc1ccccc1 (configuration not stated) | -4.43% (inactive)
54 | O=C1NC2(Nc3ccccc31)C(=O)Nc1ccc(Br)cc12 (configuration not stated) | 0.88% (inactive)
55 | COc1ccc(CCN=C(N)C(C)c2ccccc2)cc1OC (configuration not stated) | -12.2% (inactive)
56 | Oc1[nH]c2ccccc2c1C1=NCCCC1 | -6.01% (inactive)
57 | COc1ccc(/C=C/C(=O)c2cc3cccc(OC)c3oc2=O)cc1 | 60.6% (active)
58 | CS(=O)(=O)Oc1ccc2c(c1)O/C(=C\C=C\c1ccccc1)C2=O | 58.8% (active)
59 | CC(=O)Oc1ccc2occ(/C=N/c3cc(=O)[nH]c(=S)[nH]3)c(=O)c2c1 | -1.72% (inactive)
60 | Cc1cc(C(=O)Nc2ccccc2C(=O)N2CCCCC2)ccc1[N+](=O)[O-] | -3.48% (inactive)
61 | Cc1ccccc1C(=O)NNc1ncnc2c1cnn2C | -10.4% (inactive)
62 | COc1ccc(C(=O)Oc2ccc3c(C)cc(=O)oc3c2C(C)=O)cc1 | 0.69% (inactive)
63 | NS(=O)(=O)c1ccc(CNC(=O)c2cc(-c3ccccc3)nc3ccccc23)cc1 | 10.2% (inactive)
64 | N/C(=N\OC(=O)/C=C/c1ccccc1)c1ccc(Br)cc1 | -13% (inactive)
65 | Nc1cc(-c2ccncc2)c[nH]c1=O | 49% (active)
66 | O=c1c(-c2ccc3c(c2)OCCO3)coc2cc(OC3OC(CO)C(O)C(O)C3O)ccc12 (configuration not stated) | -4.41% (inactive)
67 | COc1ccc(C=O)c(OC)c1 | 0.71% (inactive)
68 | CC(C)C1Cc2[nH]c(=O)c(C(=O)O)cc2CO1 (configuration not stated) | -7.52% (inactive)
69 | COc1cccc(OCc2cc(C3Nc4ccccc4C(=O)N3Cc3ccco3)ccc2OC)c1 (configuration not stated) | 42.9% (inactive)
70 | CC(C)C(=O)Nc1c(O)c2ccccc2[nH]c1=O | -16.2% (inactive)
71 | COc1ccc(CCN(C)CC(=O)Nc2cc(C)nc3ccccc23)cc1OC | 3.27% (inactive)
72 | O=C(NCc1ccccc1Cl)NC(=O)c1ccccc1 | -2.42% (inactive)
73 | c1cc(-c2ccncc2)ccn1 | -6.1% (inactive)
74 | N#C/C(=C/c1ccccc1)C(=O)NCc1ccccc1 | 53.3% (active)
75 | CCNC1=C(Cl)C(=O)c2ccccc2C1=O | -12.7% (inactive)
76 | Nc1ccc(S(N)(=O)=O)cc1N | 1.88% (inactive)
77 | CN1[C@@H]2CC[C@H]1CC(OC(=O)C(CO)c1ccccc1)C2 (some centres not stated) | -16.1% (inactive)
78 | O=C(Nc1ccc(Cl)cn1)Nc1ccccc1Cl | -3.38% (inactive)

Row | Structure (SMILES) | inhibition
79 | COc1ccc(C(=O)OCc2cc3cccc(C)c3[nH]c2=O)cc1 | -1.47% (inactive)
80 | CCCOc1ccc(-c2cc(C(=O)NCC3CCCO3)c3ccccc3n2)cc1 (configuration not stated) | -2.49% (inactive)
81 | Cc1ccc(C2=NOC(=O)/C2=C\C=C\c2ccccc2)cc1 | 95.6% (active)
82 | COc1ccc(/C=C2\CCn3c2nc2cc(C(=O)O)ccc2c3=O)cc1OC | -6.3% (inactive)
83 | Cc1ccc2c(c1)OC(=O)CC2c1ccccc1 (configuration not stated) | -5.39% (inactive)
84 | O=C(O)c1ccc(C(=O)C(=O)c2ccccc2)cc1 | -8.11% (inactive)
85 | CSCCC(NC(=O)OC(C)(C)C)C(=O)Oc1ccc2c(=O)c(-c3ccc4c(c3)OCCO4)coc2c1 (configuration not stated) | 67.4% (active)
86 | COc1ccc(/C=C2\CCc3ccccc3C2=O)c(OC)c1OC | -0.86% (inactive)
87 | O=C(/C=C/Sc1ccccc1)c1ccccc1 | 81.5% (active)
88 | O=C(/C=C/c1ccc2c(c1)OCO2)c1ccccn1 | 51.3% (active)
89 | COc1ccc(CCNC(=O)c2ccc(Cl)cc2)cc1OC | -5.87% (inactive)
90 | CC1(C)CC(CC(=O)Nc2nccs2)(c2ccccc2)CCO1 (configuration not stated) | -1.2% (inactive)
91 | COc1ccc(C(=O)Nc2ccc(OC)c([N+](=O)[O-])c2)cc1Br | 0.74% (inactive)
92 | O=C(/C=C/c1ccccc1)c1ccccc1 | 61.4% (active)
93 | CCCC(=O)Nc1ccccc1NC(C)=O | -6.46% (inactive)
94 | CC1(C)c2ccccc2N2CC(=O)N(CC(N)=O)C21C (configuration not stated) | 4.18% (inactive)
95 | COc1ccccc1NC(=O)C12CCC(C)(C(=O)C1)C2(C)C (configuration not stated) | -0.67% (inactive)
96 | COc1ccc(OC)c(-n2c(Cn3c(-c4ccccn4)nc4ccccc43)n[nH]c2=S)c1 | -10.2% (inactive)
97 | CC(C)=CCC/C(C)=C/CC/C(C)=C/CC/C(C)=C/CC1=C(C)C(=O)c2ccccc2C1=O | 18.4% (inactive)
98 | N/C(=N\OS(=O)(=O)c1ccc2ccccc2c1)c1cccnc1 | 0.01% (inactive)
99 | CCOc1ccc(CC2CCC(=O)NC2=O)cc1 (configuration not stated) | 3.55% (inactive)
100 | COc1ccc(O)c(C(=O)/C=C/c2cc3ccccc3o2)c1 | 66.9% (active)
101 | CCN(CCCCCN(C)C)Cc1cc2ccccc2o1 | -7.75% (inactive)
102 | CC1(C)CC(=O)c2cc(O)ccc2O1 | -2.35% (inactive)
